The test has as its target Neurogenic locus notch homolog protein 2 (Homo sapiens) (UniProt Q04721). Description: Notch2 binders on small-molecule microarrays, primary screen, biochemical, small-molecule microarray, 635 nm fluorescence, stem cell growth factors (AID 1073). The following applies: Notch2 binding, higher = more signal.
Neurogenic locus notch homolog protein 2 (Homo sapiens), sequence (Q04721 whole entry, looked up): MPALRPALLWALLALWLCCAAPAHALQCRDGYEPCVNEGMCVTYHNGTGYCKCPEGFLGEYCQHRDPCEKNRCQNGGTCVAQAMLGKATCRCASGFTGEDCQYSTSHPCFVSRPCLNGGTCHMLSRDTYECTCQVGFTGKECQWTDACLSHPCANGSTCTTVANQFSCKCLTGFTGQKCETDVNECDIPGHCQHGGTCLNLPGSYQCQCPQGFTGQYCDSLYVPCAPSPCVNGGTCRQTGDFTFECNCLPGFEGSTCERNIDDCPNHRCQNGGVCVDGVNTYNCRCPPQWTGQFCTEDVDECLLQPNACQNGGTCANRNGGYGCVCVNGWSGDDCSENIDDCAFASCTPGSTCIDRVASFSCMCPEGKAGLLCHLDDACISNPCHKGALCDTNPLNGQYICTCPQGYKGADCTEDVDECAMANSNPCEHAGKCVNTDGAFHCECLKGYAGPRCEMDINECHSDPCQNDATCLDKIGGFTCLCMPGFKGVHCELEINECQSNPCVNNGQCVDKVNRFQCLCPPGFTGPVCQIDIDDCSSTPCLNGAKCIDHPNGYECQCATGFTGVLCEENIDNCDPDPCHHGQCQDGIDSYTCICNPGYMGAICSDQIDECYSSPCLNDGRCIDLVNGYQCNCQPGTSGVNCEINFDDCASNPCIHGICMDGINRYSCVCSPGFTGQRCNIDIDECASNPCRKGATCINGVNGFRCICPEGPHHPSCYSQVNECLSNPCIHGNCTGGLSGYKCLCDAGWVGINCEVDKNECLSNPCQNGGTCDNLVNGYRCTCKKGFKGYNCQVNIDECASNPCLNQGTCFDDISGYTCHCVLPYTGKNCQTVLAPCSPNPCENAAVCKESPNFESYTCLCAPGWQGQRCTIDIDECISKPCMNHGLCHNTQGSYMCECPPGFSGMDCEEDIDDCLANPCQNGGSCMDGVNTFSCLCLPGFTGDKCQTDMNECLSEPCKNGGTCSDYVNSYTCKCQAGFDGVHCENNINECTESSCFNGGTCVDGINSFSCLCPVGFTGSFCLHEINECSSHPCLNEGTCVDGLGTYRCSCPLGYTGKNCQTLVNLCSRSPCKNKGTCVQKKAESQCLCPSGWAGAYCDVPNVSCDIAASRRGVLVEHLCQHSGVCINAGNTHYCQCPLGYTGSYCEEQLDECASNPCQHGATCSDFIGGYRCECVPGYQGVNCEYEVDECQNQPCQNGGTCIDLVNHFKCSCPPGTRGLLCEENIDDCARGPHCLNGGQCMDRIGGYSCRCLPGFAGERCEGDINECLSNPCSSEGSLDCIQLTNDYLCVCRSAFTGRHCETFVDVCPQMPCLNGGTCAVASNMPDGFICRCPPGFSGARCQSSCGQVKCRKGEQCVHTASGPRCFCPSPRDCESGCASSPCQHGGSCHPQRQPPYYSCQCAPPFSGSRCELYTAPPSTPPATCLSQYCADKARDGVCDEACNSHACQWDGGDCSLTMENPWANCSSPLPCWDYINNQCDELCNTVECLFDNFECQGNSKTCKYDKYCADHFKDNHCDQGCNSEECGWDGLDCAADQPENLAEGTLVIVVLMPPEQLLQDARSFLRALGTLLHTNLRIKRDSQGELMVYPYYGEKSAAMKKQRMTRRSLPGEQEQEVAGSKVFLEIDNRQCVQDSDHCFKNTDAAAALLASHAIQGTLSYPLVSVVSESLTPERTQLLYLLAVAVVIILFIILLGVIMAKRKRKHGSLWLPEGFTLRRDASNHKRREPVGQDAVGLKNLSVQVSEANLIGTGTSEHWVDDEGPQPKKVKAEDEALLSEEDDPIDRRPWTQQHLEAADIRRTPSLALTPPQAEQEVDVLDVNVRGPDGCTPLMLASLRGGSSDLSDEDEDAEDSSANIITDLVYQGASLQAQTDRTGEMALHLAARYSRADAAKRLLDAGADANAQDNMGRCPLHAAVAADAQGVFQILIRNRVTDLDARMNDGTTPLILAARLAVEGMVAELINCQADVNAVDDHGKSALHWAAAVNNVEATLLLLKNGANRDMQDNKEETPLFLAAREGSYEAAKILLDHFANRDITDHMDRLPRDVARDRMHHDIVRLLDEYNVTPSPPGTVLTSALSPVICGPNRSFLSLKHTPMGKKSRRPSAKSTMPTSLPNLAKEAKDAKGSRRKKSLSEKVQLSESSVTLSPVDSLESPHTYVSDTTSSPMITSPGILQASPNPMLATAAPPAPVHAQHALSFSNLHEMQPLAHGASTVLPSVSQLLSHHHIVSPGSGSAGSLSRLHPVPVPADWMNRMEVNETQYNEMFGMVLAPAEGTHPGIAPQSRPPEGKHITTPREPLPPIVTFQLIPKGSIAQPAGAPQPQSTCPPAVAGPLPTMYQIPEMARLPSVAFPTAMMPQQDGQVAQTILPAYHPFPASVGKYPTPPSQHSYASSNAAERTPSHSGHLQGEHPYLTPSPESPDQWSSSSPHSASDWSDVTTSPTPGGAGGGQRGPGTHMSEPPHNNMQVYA
In the case of `O=C1O[C@H](c2ccccc2)[C@H](c2ccccc2)N2[C@H]1[C@@H](C(=O)Nc1nc3ccccc3s1)[C@]1(C(=O)Nc3ccc(C#CCCO)cc31)[C@H]2c1ccc(OCCO)cc1`, the composite z-score was determined as 1.19.

Compound `O=C1OCCC/C=C\[C@H]2OC34C=CCN(Cc5ccccc5)C(=O)[C@H]3N(CCCCCCO)C(=O)[C@@H]4C12` (stereo not given in full) gave a composite z-score of -0.793.

On to `C=CC[C@]1(C(=O)N2CCCCC2)N=C(c2ccc(OCCCO)cc2)O[C@H]1c1ccccc1`, for which the composite z-score came out at 0.668.

In turn, `COc1ccc(C(=O)O[C@H]2CC[C@]3(C)C4=C(CCC3C2(C)C)[C@]2(C)CC[C@H]([C@H](C)CCCC(C)C)[C@@]2(C)CC4)cc1` (stereo not given in full) came in with a composite z-score of 0.611.

Consider `C[C@]1(C(=O)NC2CC2)c2ccccc2C(=O)N(Cc2cc(C(F)(F)F)cc(C(F)(F)F)c2)[C@H]1c1ccc(CO)cc1`, for which the composite z-score was 1.26.

For the compound `NCCCCCNC(=O)[C@@H]1C[C@@H]2C(=O)NCC(=O)N2[C@@H]1c1ccc(O)cc1`, the composite z-score is -0.195.

In turn, `[N-]=[N+]=Nc1ccccc1C[C@@]1(C(=O)NCCN2CCOCC2)N=C(c2ccc(OCCCO)cc2)O[C@@H]1c1ccccc1` gave a composite z-score of 1.59.

For the compound `Cc1ccc(S[C@]2(C(=O)NC3CC3)CC(=O)N(C3Cc4ccccc4C3)[C@@H]2c2ccc(CO)cc2)cc1`, the composite z-score was -0.363.

In turn, `C=C(/C(=C/C[C@@H](OC(C)=O)c1ccc(OCCO)cc1)c1cnc2ccccc2c1)C(C)C` displayed a composite z-score of 0.205.

The compound `CC1(C)[C@@H]2CC(C(O)C3C=CC4C(=O)N(c5ccccc5)C(=O)C4N3Nc3ccccc3)=C[C@H]1C2` (stereo not given in full) gave a composite z-score of 1.03.

Take `COC(=O)[C@@]1(Cc2ccc(F)cc2)[C@H]2c3cc(C(=O)N4CCCC4)n(Cc4cc(C)n(C)n4)c3C[C@H]2CN1C(=O)c1ccccc1`: the composite z-score was 1.63.

For the compound `CC1CC/C=C\[C@H]2OC34C=CCN(c5ccc(Cl)cc5)C(=O)[C@H]3N(CCO)C(=O)[C@]4(C)C2C(=O)O1` (stereo not given in full), the composite z-score was -0.749.

The compound `O=C1O[C@H](c2ccccc2)[C@H](c2ccccc2)N2[C@H]1[C@@H](C(=O)O)[C@]1(C(=O)Nc3ccc(C#CCCO)cc31)[C@H]2c1ccc(O)cc1` gave a composite z-score of -0.665.

The compound `COc1cc2c(cc1O)C=[N+](Cc1cccc(OC(F)(F)F)c1)CC2` registered a composite z-score of 0.457.

Compound `COC(=O)c1c(CC[C@@H](CO)NC(=O)N[C@H](Cn2cc(Cc3ccccc3)nn2)C(C)C)oc(C(C)=O)c1C(=O)OC` registered a composite z-score of 0.0441.

Take `O=C1O[C@H](c2ccccc2)[C@H](c2ccccc2)N2[C@H]1[C@@H](C(=O)N1CCN(c3ncccn3)CC1)[C@]1(C(=O)Nc3ccc(C#CC4=CCCCC4)cc31)[C@H]2c1ccc(O)cc1`: the composite z-score came to 1.28.

On to `CN(C)CCCNC(=O)[C@@]1(c2ccc([N+](=O)[O-])cc2)CC(=O)N(C2CCCCC2)[C@@H]1c1ccc(CO)cc1`, for which the composite z-score was -0.513.

With `COc1ccc(C#Cc2ccc3c(c2)[C@]2(C(=O)N3)[C@H](c3ccccc3OCCO)N3[C@H](c4ccccc4)[C@H](c4ccccc4)OC(=O)[C@H]3[C@@H]2C(=O)O)cc1`, the composite z-score turned out to be 1.34.

The compound `COc1ccc([C@H]2OC[C@@H]3CC4(CC=CC4)C(=O)N32)cc1` had a composite z-score of -0.321.

For the compound `COc1ccc(C(O)C2C=CC3C(=O)NC(=O)C3N2Nc2ccccn2)c2ccccc12` (stereo not given), the composite z-score came out at 0.388.

`Cc1ccc(S[C@]2(C(=O)NC(C)C)CC(=O)N(Cc3ccccc3Cl)[C@@H]2c2ccc(CO)cc2I)cc1` came in with a composite z-score of -1.31.

For the compound `C=CCOC(=O)[C@@H]1[C@H]2C(=O)O[C@H](c3ccccc3)[C@H](c3ccccc3)N2[C@H](c2ccc(OCCOC(=O)[C@@H]3C[C@@H]4C(=O)N5CCC[C@H]5C(=O)N4[C@@H]3c3ccc(O)cc3)cc2)[C@@]12C(=O)Nc1ccc(I)cc12`, the composite z-score worked out at 0.666.

The compound `CCN(CC)c1ccc(N2CC=CC34O[C@@H]5/C=C\CCCOC(=O)C5[C@H]3C(=O)N(CCO)[C@@H]4C2=O)cc1` (stereo not given in full) gave a composite z-score of -1.24.

As to `C=CCNC(=O)[C@@H]1[C@H]2C(=O)O[C@H](c3ccccc3)[C@H](c3ccccc3)N2[C@H](c2ccc(OCCO)cc2)[C@@]12C(=O)Nc1ccc(C#CCCO)cc12`, the composite z-score was 1.05.

For the compound `COC(=O)C(CC#Cc1ccc2c(c1)[C@]1(C(=O)N2)[C@H](c2ccc(O)cc2)N2[C@H](c3ccccc3)[C@H](c3ccccc3)OC(=O)[C@H]2[C@@H]1C(=O)Nc1nc2ccccc2s1)C(=O)OC`, the composite z-score was found to be 1.23.

Take `CCOC(=O)C[C@H]1[C@H](OC(=O)c2cc3ccccc3oc2=O)[C@@H](NC(=O)C2CCCCC2)c2cc(OCCCO)ccc2N1C(=O)c1ccccc1`: the composite z-score came out at 1.29.

As for `C=CC[C@@]1(C(N)=O)N=C(c2ccc(OCCCO)cc2)O[C@@H]1c1ccccc1CN=[N+]=[N-]`, the composite z-score was found to be 0.77.

The compound `COc1ccc([Si](C)(C)[C@H]2[C@H](CCO)O[C@@]3(C(=O)N(C)c4c(Br)cc(C)cc43)[C@@H]2C)cc1` showed a composite z-score of 0.432.

On to `C[C@@]1([C@@H](NC(=O)c2ccccc2)c2ccc(-c3ccccc3)cc2)C[C@H]1C1CCCCC1`, for which the composite z-score was 1.16.

For the compound `O=C1NC(=O)C2C1C=CC(C(O)C(c1ccccc1)c1ccccc1)N2Nc1ccc(Cl)cc1Cl` (stereo not given), the composite z-score was 1.49.

For the compound `COCCOC(=O)N1C(=O)[C@@]2(c3cc(C#Cc4ccc(OC)cc4)ccc31)[C@H](C(N)=O)[C@H]1C(=O)O[C@H](c3ccccc3)[C@H](c3ccccc3)N1[C@@H]2c1ccccc1OCCO`, the composite z-score worked out at 1.53.

Consider `C#CCN(Cc1ccccc1Br)C(/C=C/c1ccccc1)CO` (stereo not given), for which the composite z-score is -0.619.

For `CCCN1C(=O)[C@]2(CCS(=O)(=O)c3ccccc3)N=C(c3ccc(OCCCO)cc3)O[C@@H]2c2ccccc21`, the composite z-score is 0.58.

On to `COCCOC(=O)N1C(=O)[C@@]2(c3cc(C#CCCO)ccc31)[C@H](C(=O)Nc1nc3ccccc3s1)[C@H]1C(=O)O[C@H](c3ccccc3)[C@H](c3ccccc3)N1[C@@H]2c1ccc(OCCO)cc1`, for which the composite z-score was 1.19.

The compound `CCCCC(=C=CC[C@@H](O)c1ccccc1OCCO)CCO` had a composite z-score of -0.333.

The values above are taken from PubChem BioAssay.
